Rows were chosen to be rich in hits. Some 1.2% of all compounds tested hit in one or more screens of this group.
SRC1 inh: inhibits human SRC1 coactivator; Q15788; HEK293 GAL4-SRC1 luciferase reporter, luminescence; inhibition, % at 3.6 µM; 360,000 compounds, 0.12% hits;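 active means inhibition above the campaign mean plus 3 SD, with each screening campaign given its own cutoff, cut at about 60% in these data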;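 further: 0% = DMSO treated cells and 100% = gossypol at 36 µM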
Efflux pump mplx: inhibitors of Candida antifungal efflux pumps expressed in yeast; S. cerevisiae Candida pump triplex, Nile Red efflux; inhibition, % at 10 µM; 330,000 compounds, 0.44% hits;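 active means plate passing quality check with inhibition over a set limit, or well fluorescence over plate mean plus 4 SD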;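 further: Nile Red retained in pooled yeast measured as flow cytometry median fluorescence; 0% = buffer negative control and 100% = Enniatin B positive control; higher means more Nile Red kept so more efflux inhibition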
SRC3 inh: human NCOA3 inhibition. Q9Y6Q9. 360,000 compounds, 0.17% hits. AID 588352. HEK293 GAL4-SRC3 luciferase reporter, luminescence. inhibition, % at 3.6 µM;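 active means inhibition above a per-campaign cutoff, the mean of all compounds plus 3 SD, cut at about 60% in these data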;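 further: 0% = DMSO-treated cells and 100% = gossypol-treated cells at 36 µM; higher means less SRC3-driven luciferase light from the GAL4 reporter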
COUP-TFII inh: NR2F2 (human) inhibition, primary screen. P24468. HEK293T NGFI-A luciferase reporter, luminescence. inhibition, % at 8.6 µM. 370,000 compounds, 0.7% hits. AID 686940;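 active means inhibition above a per-plate cutoff, mean inhibition of test wells between control levels plus 3 SD, cut at about 38% in these data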;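 further: cells cotransfected with COUP-TFII expression vector driving the NGFI-A reporter; 0% = median of COUP-TF2 test wells and 100% = reporter-only cells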
Target sequence (P24468 whole entry, looked up): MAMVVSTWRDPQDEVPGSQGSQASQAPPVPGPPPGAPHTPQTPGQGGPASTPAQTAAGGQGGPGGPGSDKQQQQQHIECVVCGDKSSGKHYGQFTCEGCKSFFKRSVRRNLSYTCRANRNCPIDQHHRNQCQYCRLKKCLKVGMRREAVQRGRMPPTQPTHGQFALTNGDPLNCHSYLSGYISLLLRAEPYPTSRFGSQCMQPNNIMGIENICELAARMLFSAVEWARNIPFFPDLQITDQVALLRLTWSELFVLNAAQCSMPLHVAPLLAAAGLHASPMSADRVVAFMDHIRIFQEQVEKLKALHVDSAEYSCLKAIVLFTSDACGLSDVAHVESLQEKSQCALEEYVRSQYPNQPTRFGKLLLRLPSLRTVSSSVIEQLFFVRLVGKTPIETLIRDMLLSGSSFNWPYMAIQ
NR5A2 inv ag: NR5A2 inverse agonism in reporter assay; 360,000 compounds, 0.13% hits; O00482; AID 602396; inhibition, % at 3.6 µM; HEK293T StAR-luciferase reporter, LRH-1 transfected, 24 h;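 active means inhibition above the mean inhibition of all tested compounds plus 3 SD, cut at about 73% in these data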;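 further: 0% = DMSO wells and 100% = reporter-only cells lacking LRH-1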
NCOA2 inhibitor: human SRC2 (NCOA2) inhibition | Q15596 | HEK293 GAL4-SRC2 luciferase reporter, luminescence | inhibition, % at 9 µM | 370,000 compounds, 0.17% hits;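 active means inhibition above the mean inhibition of all tested compounds plus 3 SD, set per campaign, cut at about 52% in these data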;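 further: 0% = DMSO treated cells and 100% = cells given Gossypol at 36 µM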
VP16 Luc counter: VP16 inhibition counter-screen for COUP-TFII | shares compounds with COUP-TFII inh | HEK293 Gal4-VP16 luciferase reporter, luminescence | inhibition, % at 8.5 µM | 2,500 compounds, 25% hits | AID 687007; in the data active means inhibition above about 13%
NR2F2 inh conf: confirmation of human COUP-TFII (NR2F2) inhibitors; shares compounds with COUP-TFII inh; HEK293 NGFI-A luciferase reporter, luminescence; inhibition, % at 8.5 µM; 2,500 compounds, 45% hits;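 active means mean inhibition over three repeats above a set limit taken from the earlier primary screen, cut at about 38% in these data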;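 further: 100% = cells given the luciferase reporter alone without the COUP-TF2 vector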
An asterisk follows results filed as active; . = no result given; ! = a repeat was not active.

SMILES	SRC1 inh	Efflux pump mplx	SRC3 inh	COUP-TFII inh	NR5A2 inv ag	NCOA2 inhibitor	VP16 Luc counter	NR2F2 inh conf
CC(=O)c1ccc(OCCCC(=O)Nc2ccc(C)c(S(=O)(=O)N3CCCCC3)c2)cc1	18	.	11	61*	13	38	11	40*
O=C(Nc1nc2cc3c(cc2s1)OCO3)c1ccco1	-45	.	-32	-23	-86	-1	.	.
CC(C)Oc1ccc(C(=O)NC(Cc2c[nH]c3ccccc23)C(=O)NN)cc1 (centres undefined)	1	0	-2	6	-5	9	.	.
C[C@H]1CC[C@@]2(O[C@H](CCO)C[C@@H](O)[C@@H]2O)O1	-2	0	-1	-7	4	-13	.	.
COc1ccc(-n2c(C)cc(C(=O)CSc3ccc(NC(C)=O)cc3)c2C)cc1	-26	0	-13	-16	-7	-5	.	.
O=S(=O)(NCc1cn2ccsc2n1)c1ccc(Oc2ccccc2)cc1	28	0	28	42*	44	20	9	30
CC(C)(C)c1ccc(C(=O)Nc2cccc3c(=O)[nH][nH]c(=O)c23)cc1	21	0	22	48*	10	10	-12	54*
Cc1ccc(NC(=O)c2cc(-c3cc(Cl)ccc3C)n[nH]2)cc1NS(C)(=O)=O	22	.	5	50*	30	7	-6	41*
CN(C)S(=O)(=O)c1ccc2nc(NC(=O)c3cccnc3)sc2c1	-90	0	-52	-14	-82	-68	.	.
N#Cc1c(NCc2ccccc2)ccnc1NCc1cccnc1	5	0	28	44*	23	28	2	42*
CC(=O)c1c(C)[nH]c(C(=O)OCC(=O)Nc2cc(S(=O)(=O)N3CCCC3)ccc2Cl)c1C	23	0	32	-19	34	2	.	.
O=C(Cc1nc2ccccc2[nH]1)c1ccc(Br)cc1	-2	0	-17	-9	-40	-11	.	.
COc1ccc2cc3[n+](cc2c1OC)CCc1cc2c(cc1-3)OCO2	10	0	-26	53*	34	-3	14*!	54*!
COc1cc(OC)c(OC)cc1CNc1cc(C)ccc1OC	9	0	27	39*	26	29	7	18
O=C(NCc1ccccc1)N1CCC(CO)(Cc2cccc(F)c2)CC1	-1	0	21	12	8	-24	.	.
Cc1cc(C)c(C(=O)/C=C/c2ccc3c(c2)OCO3)c(=O)[nH]1	7	0	2	0	-7	2	.	.
COc1ccccc1NS(=O)(=O)c1ccc2oc(=S)[nH]c2c1	14	0	23	18	-14	-18	.	.
Cc1cccc(C(=O)NC(CC(=O)O)c2ccc(OC3CCCC3)cc2)c1[N+](=O)[O-] (centres undefined)	0	0	-4	6	-6	5	.	.
Cc1ccc(C(=O)N2CCN(c3ccccc3)CC2)cc1S(=O)(=O)N1CCCC1	-3	0	-1	18	10	13	.	.
COc1ccccc1C(=O)Nc1nc2ccccc2s1	71*	0	74*	91*	66	86*	78*	97*
Cc1nc(N2CCN(Cc3ccc(Cl)cc3)CC2)c2oc3ccccc3c2n1	-26	0	9	27	13	-1	.	.
CCC(C)(C)c1ccc(Oc2ccc(N)cc2)cc1	68*	.	77*	95*	69	91*	91*	98*
O=c1[nH]c(C2CCN(S(=O)(=O)c3ccc(S(=O)(=O)NC4CC4)cc3)CC2)nc2c1nnn2Cc1ccccc1	-8	0	-9	15	22	-4	.	.
O=C(COc1ccc(Cl)cc1Cl)NN1C(=O)C2C3C=CC([C@@H]2C1=O)C31CC1 (some centres undefined)	10	0	1	-12	3	-6	.	.
Clc1ccc(-c2n[nH]c3c2CCCC3)cc1	-111	0	-8	-11	-37	-10	.	.
SMILES	SRC1 inh	Efflux pump mplx	SRC3 inh	COUP-TFII inh	NR5A2 inv ag	NCOA2 inhibitor	VP16 Luc counter	NR2F2 inh conf
Cc1occc1CNc1ncnc2ccc(-c3ccc4c(c3)OCO4)cc12	.	.	.	-6	.	.	.	.
CCN1CCN(Cc2ccc(NC(=O)c3cccc(-c4ccc5nc(NC(=O)C6CC6)sc5n4)c3)cc2C(F)(F)F)CC1	.	.	.	40*	.	37	11	40*
Cc1nc(N2CCN(Cc3ccc4c(c3)OCO4)CC2)c2oc3ccccc3c2n1	-1	.	4	83*	21	31	-5	9
CCCCC[n+]1cccc2c3ccccc3ccc21	51	0	57	64*	78*	-29	16*	60*
C=CS(=O)(=O)N(Cc1ccc(F)cc1)C(=C)C(=O)OC	.	.	.	68*	.	34	17*	17
Cc1c(C(=O)NCc2ccc(C(C)C)cc2)sc(=O)n1Cc1ccc(S(=O)(=O)N(C)C)cc1	20	.	31	68*	32	-1	7	64*
COc1cccc(CN(C)C(=O)c2cccc(NC(=O)CC3SC(N4CCCCC4)=NC3=O)c2)c1OC (centres undefined)	12	0	5	-8	-14	27	.	.
Cn1c(CCN2CCN(c3ccccn3)CC2)nc2cc(NC(=O)COc3ccc(Cl)cc3)ccc21	23	0	48	61*	46	14	-3	59*
O=C(NCCc1ccccc1F)c1ccc2c(c1)OCCO2	76*	0	74*	96*	64	90*	63*	84*
CN(Cc1ccc(OC(F)F)cc1)C(=O)c1cccc(S(=O)(=O)N2CCN(Cc3ccccc3)CC2)c1	25	.	31	55*	36	20	-3	42*
c1ccc2c(c1)Nc1ccncc1S2	-4	0	35	38*	-3	20	4	14
CC1=C(C#N)C(NC(=O)c2ccccc2Cl)(C(F)(F)F)C(=O)N1 (centres undefined)	9	0	-4	4	3	1	.	.
Cc1cc2c(NCc3ccccc3)ncnc2s1	30	0	24	49*	26	29	-4	26
COc1ccc(-[n+]2c(C)cc(/C=C3\Sc4ccccc4N3C)cc2C)cc1	71*	0	75*	82*	98*	-89	-35	67*
O=C(Nc1cccc(S(=O)(=O)NC2=NCCCCC2)c1)c1ccc(Cl)cc1	-5	.	7	43*	24	16	-7	10
